Measured values as given in PubChem BioAssay (EPA / NIEHS).
“And” between values parts separate entries of the source, which are not always exact repeats. Identical values can stand only once. Inconclusive results are not listed. A structure can be active in one record and inactive in another. The source made the active and inactive calls. The calls were made as follows, unless noted: active = hit-call score of the fitted dose curve at least 0.9, where 1 is the maximum; inactive = score below 0.9.

How the values were obtained:
[1] = BSK_4H_Eotaxin3: BioMAP Diversity Plus: 4H Assay for Eotaxin 3 Biomarker Activity (AID 2283000); settings: primary human endothelial cells (HUVEC); actives raise or lower the signal
In short: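 Readout is Eotaxin-3 (CCL26) level by ELISA in primary human umbilical vein endothelial cells harvested 24 h after chemical exposure; activity fitted in both directions against DMSO control.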

[2] = target: human Peroxisome Proliferator-activated Receptor delta (PPARd), PPARD (gene 5467) (UniProt Q03181); experiment: ATG_PPARd_TRANS: Attagene TRANS-FACTORIAL HepG2 Assay for human Peroxisome Proliferator-activated Receptor delta (PPARd) (AID 2283002; active = hit-call score of the fitted dose curve at least 0.9, where 1 is the maximum)
Sequence of human Peroxisome Proliferator-activated Receptor delta (PPARd), PPARD (gene 5467) (Q03181 whole entry, looked up): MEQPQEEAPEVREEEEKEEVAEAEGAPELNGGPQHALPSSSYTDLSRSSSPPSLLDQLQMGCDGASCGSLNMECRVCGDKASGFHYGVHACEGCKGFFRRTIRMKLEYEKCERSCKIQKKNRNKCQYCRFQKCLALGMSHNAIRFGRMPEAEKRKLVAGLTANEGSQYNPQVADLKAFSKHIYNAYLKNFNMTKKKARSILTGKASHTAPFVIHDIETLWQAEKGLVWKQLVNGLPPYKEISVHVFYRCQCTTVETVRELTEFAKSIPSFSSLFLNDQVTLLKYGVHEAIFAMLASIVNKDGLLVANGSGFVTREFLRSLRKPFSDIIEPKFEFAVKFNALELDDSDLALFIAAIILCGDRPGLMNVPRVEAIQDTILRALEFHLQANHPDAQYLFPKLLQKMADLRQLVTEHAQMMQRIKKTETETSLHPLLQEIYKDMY
In short: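 Cell-based TRANS reporter: HepG2, transient MRTU transfection, 24 h exposure. Readout = reporter mRNA (RT-PCR/CE, 6-FAM). Gain-of-signal fit vs DMSO control.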

[3] = read-out: Intercellular Adhesion Molecule 1 (ICAM1), ICAM1 (gene 3383); experiment: BSK_3C_ICAM1: BioMAP Diversity Plus: 3C Assay for Intercellular Adhesion Molecule 1 (ICAM1) Biomarker Activity (AID 2283003); settings: primary human endothelial cells (HUVEC); actives raise or lower the signal
In short: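 Primary human umbilical vein endothelial cells in the BioMAP 3C system were exposed to chemicals for 24 h, then ICAM-1 was quantified by ELISA. Activity was fitted bidirectionally against the DMSO negative control baseline.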

[4] = BSK_3C_Proliferation: Cell Proliferation Assessment in the BioMAP Diversity Plus: 3C Assay (AID 2283006); settings: primary human endothelial cells (HUVEC);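 as to AC50: potency may reflect either rise or fall in cell number versus DMSO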
In short: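 Human umbilical vein endothelial cells were grown sub-confluent and exposed to chemical for 48 h, then fixed with 10% TCA and stained with 0.1% sulforhodamine B; absorbance at 560 nm gave relative cell number, fitted bidirectionally against DMSO baseline.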

[5] = target: Peroxisome proliferator-activated receptor gamma (Homo sapiens) (UniProt P37231); experiment: ATG_PPARg_TRANS: Attagene TRANS-FACTORIAL HepG2 Assay for human Peroxisome Proliferator-activated Receptor-gamma (PPARg) (AID 2283007; active = hit-call score of the fitted dose curve at least 0.9, where 1 is the maximum)
Sequence of Peroxisome proliferator-activated receptor gamma (Homo sapiens) (P37231 whole entry, looked up): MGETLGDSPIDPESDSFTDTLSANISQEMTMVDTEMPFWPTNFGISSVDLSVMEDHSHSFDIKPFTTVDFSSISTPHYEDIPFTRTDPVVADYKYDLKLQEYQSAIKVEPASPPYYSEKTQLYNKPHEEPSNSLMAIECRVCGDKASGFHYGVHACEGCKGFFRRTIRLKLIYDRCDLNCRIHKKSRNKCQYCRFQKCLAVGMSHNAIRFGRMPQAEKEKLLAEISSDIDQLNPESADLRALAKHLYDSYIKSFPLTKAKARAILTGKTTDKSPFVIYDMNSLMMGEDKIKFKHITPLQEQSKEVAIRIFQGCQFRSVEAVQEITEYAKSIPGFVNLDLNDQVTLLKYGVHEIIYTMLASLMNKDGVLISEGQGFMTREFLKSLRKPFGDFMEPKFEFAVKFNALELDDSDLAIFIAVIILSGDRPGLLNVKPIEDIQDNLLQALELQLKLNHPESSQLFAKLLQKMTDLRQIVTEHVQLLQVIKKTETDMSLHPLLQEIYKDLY
In short: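 Human hepatoma HepG2, transient MRTU transfection, 24 h treatment. mRNA reporter signal by RT-PCR plus capillary electrophoresis, fluorescence detection; fitted for increase over DMSO negative control.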

[6] = target: human Retinoic Acid Receptor gamma (RARg), RARG (gene 5916) (UniProt P13631); experiment: ATG_RARg_TRANS: Attagene TRANS-FACTORIAL HepG2 Assay for human Retinoic Acid Receptor gamma (RARg) (AID 2283009; active = hit-call score of the fitted dose curve at least 0.9, where 1 is the maximum)
Sequence of human Retinoic Acid Receptor gamma (RARg), RARG (gene 5916) (P13631 whole entry, looked up, the tested form may be a part): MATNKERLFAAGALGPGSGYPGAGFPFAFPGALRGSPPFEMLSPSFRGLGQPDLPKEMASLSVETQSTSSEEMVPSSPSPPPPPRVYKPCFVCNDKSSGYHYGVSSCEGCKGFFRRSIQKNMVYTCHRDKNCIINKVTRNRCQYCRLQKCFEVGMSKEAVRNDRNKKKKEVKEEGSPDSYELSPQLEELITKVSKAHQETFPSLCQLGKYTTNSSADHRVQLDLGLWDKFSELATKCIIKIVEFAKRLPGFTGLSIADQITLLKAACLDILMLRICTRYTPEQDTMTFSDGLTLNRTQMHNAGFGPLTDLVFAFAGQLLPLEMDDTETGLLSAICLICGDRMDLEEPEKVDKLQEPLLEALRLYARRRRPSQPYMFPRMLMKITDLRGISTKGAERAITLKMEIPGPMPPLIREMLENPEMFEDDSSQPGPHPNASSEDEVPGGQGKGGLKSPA
In short: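 HepG2 cells transiently transfected with multiplexed reporter units expressing chimeric RARg-GAL4 and GAL4-UAS-driven reporters; 24 h compound exposure. Reporter mRNA quantified by RT-PCR with fluorescent labelling and capillary electrophoresis; gain-of-signal fitted relative to DMSO baseline.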

[7] = target: human RAR-related Orphan Receptor beta (RORb), RORB (gene 6096) (UniProt Q92753); experiment: ATG_RORb_TRANS: Attagene TRANS-FACTORIAL HepG2 Assay for human RAR-related Orphan Receptor beta (RORb) (AID 2283010; active = hit-call score of the fitted dose curve at least 0.9, where 1 is the maximum)
Sequence of human RAR-related Orphan Receptor beta (RORb), RORB (gene 6096) (Q92753 whole entry, looked up, the tested form may be a part): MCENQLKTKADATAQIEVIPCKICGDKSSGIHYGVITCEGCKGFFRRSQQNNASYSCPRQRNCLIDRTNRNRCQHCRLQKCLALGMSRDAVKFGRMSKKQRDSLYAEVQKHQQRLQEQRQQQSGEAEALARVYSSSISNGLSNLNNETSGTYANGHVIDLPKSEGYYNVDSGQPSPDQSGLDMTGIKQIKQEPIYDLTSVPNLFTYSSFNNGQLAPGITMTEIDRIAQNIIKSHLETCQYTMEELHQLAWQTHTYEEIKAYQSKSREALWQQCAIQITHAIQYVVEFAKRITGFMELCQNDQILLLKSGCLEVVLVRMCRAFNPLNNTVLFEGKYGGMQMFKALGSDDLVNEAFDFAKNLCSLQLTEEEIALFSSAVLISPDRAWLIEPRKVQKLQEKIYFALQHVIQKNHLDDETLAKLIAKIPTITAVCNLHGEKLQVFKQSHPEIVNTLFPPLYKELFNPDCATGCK
In short: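 HepG2 cells were transiently transfected with multiplexed GAL4-UAS reporter units expressing chimeric nuclear receptor–GAL4 proteins, then dosed for 24 h. Reporter mRNA was quantified by RT-PCR with fluorescent labelling and capillary electrophoresis; gain of signal was fitted relative to DMSO.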

[8] = target: human Retinoid X Receptor beta (RXRb), RXRB (gene 6257) (UniProt P28702); experiment: ATG_RXRb_TRANS: Attagene TRANS-FACTORIAL HepG2 Assay for human Retinoid X Receptor beta (RXRb) (AID 2283013; active = hit-call score of the fitted dose curve at least 0.9, where 1 is the maximum)
Sequence of human Retinoid X Receptor beta (RXRb), RXRB (gene 6257) (P28702 whole entry, looked up, the tested form may be a part): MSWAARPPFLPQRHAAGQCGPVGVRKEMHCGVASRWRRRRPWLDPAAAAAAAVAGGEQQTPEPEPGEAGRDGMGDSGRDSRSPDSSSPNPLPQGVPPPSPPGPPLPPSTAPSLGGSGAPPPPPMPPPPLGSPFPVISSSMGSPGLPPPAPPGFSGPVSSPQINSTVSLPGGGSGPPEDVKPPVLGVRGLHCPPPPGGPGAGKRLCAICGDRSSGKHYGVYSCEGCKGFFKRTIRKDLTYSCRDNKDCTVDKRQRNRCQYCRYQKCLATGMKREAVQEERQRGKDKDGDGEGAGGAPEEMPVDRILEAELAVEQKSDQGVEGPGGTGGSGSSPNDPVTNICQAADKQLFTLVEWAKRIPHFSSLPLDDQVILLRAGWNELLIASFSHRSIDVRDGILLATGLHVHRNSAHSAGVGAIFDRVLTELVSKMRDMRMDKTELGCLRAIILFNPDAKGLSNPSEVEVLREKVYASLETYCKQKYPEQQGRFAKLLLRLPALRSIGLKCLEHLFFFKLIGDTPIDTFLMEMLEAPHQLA
In short: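 HepG2 cells transiently transfected with multiplexed reporter units driven by GAL4-UAS and exogenous chimeric NR-Gal4 proteins; treated 24 h. Reporter mRNA measured by RT-PCR, 6-FAM labelling and capillary electrophoresis; gain-of-signal fitted versus DMSO baseline.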

[9] = read-out: E-selectin (Homo sapiens) (UniProt P16581); experiment: BSK_3C_Eselectin: BioMAP Diversity Plus: 3C Assay for Eselectin Biomarker Activity (AID 2283015); settings: primary human endothelial cells (HUVEC); actives raise or lower the signal
In short: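 HUVEC, 3C stimulation; compound exposure 24 h; E-selectin by ELISA; gain- or loss-of-signal fitted bidirectionally vs DMSO baseline.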

[10] = read-out: Interleukin-1 alpha (IL1a), IL1A (gene 3552); experiment: BSK_BE3C_IL1a: BioMAP Diversity Plus: BE3C Assay for Interleukin-1 alpha (IL1a) Biomarker Activity (AID 2283016); settings: primary human bronchial epithelial cells; actives raise or lower the signal
In short: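 Human primary bronchial epithelial cells (BE3C system) were dosed with compound and IL-1a measured by ELISA 24 h later. Activity was fitted bidirectionally against DMSO baseline; cytotoxicity was tracked in parallel cultures by SRB total-protein staining.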

[11] = read-out: Monocyte Chemoattractant Protein-1 (MCP1), CCL2 (gene 6347); experiment: BSK_3C_MCP1: BioMAP Diversity Plus: 3C Assay for Monocyte Chemoattractant Protein-1 (MCP1) Biomarker Activity (AID 2283017); settings: primary human endothelial cells (HUVEC); actives raise or lower the signal
In short: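 HUVEC, 3C system; 24 h chemical exposure; MCP-1 by ELISA; bidirectional curve fit vs DMSO baseline.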

[12] = read-out: Monocyte Chemoattractant Protein-1 (MCP1), CCL2 (gene 6347); experiment: BSK_4H_MCP1: BioMAP Diversity Plus: 4H Assay for Monocyte Chemoattractant Protein-1 (MCP1) Biomarker Activity (AID 2283018); settings: primary human endothelial cells (HUVEC); actives raise or lower the signal
In short: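 Human umbilical vein endothelial cells (4H system) dosed with chemical; MCP-1 measured by ELISA 24 h after dosing. Bidirectional curve fitting against DMSO negative control as baseline; parallel SRB total-protein staining tracks overt cytotoxicity.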

[13] = read-out: Human Leukocyte Antigen - DR isotype (HLADR), HLA-DRA (gene 3122); experiment: BSK_3C_HLADR: BioMAP Diversity Plus: 3C Assay for Human Leukocyte Antigen - DR isotype (HLADR) Biomarker Activity (AID 2283019); settings: primary human endothelial cells (HUVEC); actives raise or lower the signal
In short: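 HUVEC, 3C stimulation, 24 h post-dose; HLA-DR by ELISA; bidirectional curve fit vs DMSO baseline; gain or loss of signal scored.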

[14] = target: Nuclear receptor subfamily 1 group I member 2 (Homo sapiens) (UniProt O75469); experiment: ATG_PXR_TRANS: Attagene TRANS-FACTORIAL HepG2 Assay for human Pregnane X Receptor (PXR) (AID 2283008; active = hit-call score of the fitted dose curve at least 0.9, where 1 is the maximum)
Sequence of Nuclear receptor subfamily 1 group I member 2 (Homo sapiens) (O75469 whole entry, looked up, the tested form may be a part): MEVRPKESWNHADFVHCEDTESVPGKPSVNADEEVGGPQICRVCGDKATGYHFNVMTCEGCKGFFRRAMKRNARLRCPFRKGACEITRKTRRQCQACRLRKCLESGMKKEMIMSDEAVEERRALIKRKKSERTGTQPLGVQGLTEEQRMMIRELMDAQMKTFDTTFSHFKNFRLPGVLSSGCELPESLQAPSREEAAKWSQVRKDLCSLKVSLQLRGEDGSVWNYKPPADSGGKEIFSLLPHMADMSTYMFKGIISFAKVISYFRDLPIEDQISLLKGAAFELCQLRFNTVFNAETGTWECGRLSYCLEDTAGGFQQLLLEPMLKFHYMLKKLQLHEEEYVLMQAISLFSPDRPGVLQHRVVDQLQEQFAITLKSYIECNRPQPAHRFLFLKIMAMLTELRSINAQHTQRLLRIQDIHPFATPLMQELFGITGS
In short: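 Fluorescence intensity of FAM-labelled, HpaI-digested reporter amplicons, separated by capillary electrophoresis, quantifies induction. HepG2 cells with PXR-Gal4 trans-reporter system were exposed 24 h; DMSO defines baseline.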

[15] = target: human RAR-related Orphan Receptor gamma (RORg), RORC (gene 6097) (UniProt P51449); experiment: ATG_RORg_TRANS: Attagene TRANS-FACTORIAL HepG2 Assay for human RAR-related Orphan Receptor gamma (RORg) (AID 2283011; active = hit-call score of the fitted dose curve at least 0.9, where 1 is the maximum)
Sequence of human RAR-related Orphan Receptor gamma (RORg), RORC (gene 6097) (P51449 whole entry, looked up, the tested form may be a part): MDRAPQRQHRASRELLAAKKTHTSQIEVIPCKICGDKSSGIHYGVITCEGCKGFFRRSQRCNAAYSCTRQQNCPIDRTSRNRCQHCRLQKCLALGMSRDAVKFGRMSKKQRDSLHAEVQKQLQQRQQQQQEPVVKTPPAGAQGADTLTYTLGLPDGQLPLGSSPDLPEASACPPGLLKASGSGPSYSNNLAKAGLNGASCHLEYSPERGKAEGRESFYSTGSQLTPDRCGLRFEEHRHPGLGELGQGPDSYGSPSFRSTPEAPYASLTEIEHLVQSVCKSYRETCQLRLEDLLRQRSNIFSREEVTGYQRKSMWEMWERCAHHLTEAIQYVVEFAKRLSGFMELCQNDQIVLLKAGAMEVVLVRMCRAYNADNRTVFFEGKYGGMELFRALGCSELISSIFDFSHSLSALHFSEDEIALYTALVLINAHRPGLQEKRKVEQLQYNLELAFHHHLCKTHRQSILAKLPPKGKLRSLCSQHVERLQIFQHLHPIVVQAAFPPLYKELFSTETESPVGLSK
In short: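 Transient MRTU transfection of HepG2 (TRANS format, exogenous NR-Gal4 chimera). 24 h dosing. Total RNA → oligo(dT) RT → PCR → 6-FAM labelling → HpaI cut → CE. Gain vs DMSO.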

[16] = target: Retinoic acid receptor RXR-alpha (Homo sapiens) (UniProt P19793); experiment: ATG_RXRa_TRANS: Attagene TRANS-FACTORIAL HepG2 Assay for human Retinoid X Receptor alpha (RXRa) (AID 2283012; active = hit-call score of the fitted dose curve at least 0.9, where 1 is the maximum)
Sequence of Retinoic acid receptor RXR-alpha (Homo sapiens) (P19793 whole entry, looked up, the tested form may be a part): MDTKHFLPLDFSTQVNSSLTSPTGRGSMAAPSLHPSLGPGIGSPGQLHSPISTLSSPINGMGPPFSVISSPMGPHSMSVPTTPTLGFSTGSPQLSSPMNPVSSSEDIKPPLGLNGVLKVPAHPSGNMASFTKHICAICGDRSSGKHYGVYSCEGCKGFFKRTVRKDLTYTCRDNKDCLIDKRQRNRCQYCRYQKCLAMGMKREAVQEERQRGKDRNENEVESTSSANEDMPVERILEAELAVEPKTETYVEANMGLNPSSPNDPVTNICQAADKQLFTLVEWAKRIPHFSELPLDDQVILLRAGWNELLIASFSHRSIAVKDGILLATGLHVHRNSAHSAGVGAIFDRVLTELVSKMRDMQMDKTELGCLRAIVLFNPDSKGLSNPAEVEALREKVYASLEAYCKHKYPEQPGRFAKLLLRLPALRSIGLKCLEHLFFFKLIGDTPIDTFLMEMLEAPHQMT
In short: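 HepG2 cells transiently transfected with multiplexed GAL4-UAS reporter units and chimeric NR-GAL4 fusions, dosed 24 h. Reporter mRNA measured by RT-PCR, FAM labelling, HpaI digestion and capillary electrophoresis; gain-of-signal fitted relative to DMSO baseline.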

[17] = target: Retinoic acid receptor alpha (Homo sapiens) (UniProt P10276); experiment: ATG_RARa_TRANS: Attagene TRANS-FACTORIAL HepG2 Assay for human Retinoic Acid Receptor alpha (RARa) (AID 2283005; active = hit-call score of the fitted dose curve at least 0.9, where 1 is the maximum;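 as to AC50: potency for increased reporter signal meaning RARa activation over DMSO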)
Sequence of Retinoic acid receptor alpha (Homo sapiens) (P10276 whole entry, looked up, the tested form may be a part): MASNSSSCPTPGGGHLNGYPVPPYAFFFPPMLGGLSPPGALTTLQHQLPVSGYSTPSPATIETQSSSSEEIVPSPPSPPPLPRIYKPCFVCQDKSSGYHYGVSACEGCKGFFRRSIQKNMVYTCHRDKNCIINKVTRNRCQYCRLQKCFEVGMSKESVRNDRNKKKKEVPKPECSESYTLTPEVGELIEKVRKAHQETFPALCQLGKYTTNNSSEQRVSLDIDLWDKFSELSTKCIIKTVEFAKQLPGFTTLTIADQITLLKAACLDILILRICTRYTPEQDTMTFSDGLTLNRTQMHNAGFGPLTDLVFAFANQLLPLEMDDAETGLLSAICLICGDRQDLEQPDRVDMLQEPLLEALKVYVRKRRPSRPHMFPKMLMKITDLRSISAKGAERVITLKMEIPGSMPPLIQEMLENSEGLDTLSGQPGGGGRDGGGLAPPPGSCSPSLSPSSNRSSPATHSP
In short: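 Reporter transcripts, measured by RT-PCR with fluorescent labeling and capillary electrophoresis after 24 h dosing, reflect activity of an exogenous human RARa–GAL4 fusion in transiently transfected HepG2. Fitted for increase relative to DMSO.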

[18] = target: human Thyroid Receptor alpha (THRa1), THRA (gene 7067) (UniProt P10827); experiment: ATG_THRa1_TRANS: Attagene TRANS-FACTORIAL HepG2 Assay for human Thyroid Receptor alpha (THRa1) (AID 2283014; active = hit-call score of the fitted dose curve at least 0.9, where 1 is the maximum)
In short: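 Transient HepG2 transfection, NR-Gal4 chimera driving GAL4-UAS reporters; 24 h compound exposure; total RNA, oligo(dT) RT, PCR, fluorescent primer extension, capillary electrophoresis. Upward direction vs DMSO control.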

[19] = target: human Peroxisome Proliferator-activated Receptor alpha (PPARa), PPARA (gene 5465) (UniProt Q07869); experiment: ATG_PPARa_TRANS: Attagene TRANS-FACTORIAL HepG2 Assay for human Peroxisome Proliferator-activated Receptor alpha (PPARa) (AID 2283001; active = hit-call score of the fitted dose curve at least 0.9, where 1 is the maximum)
In short: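 Reporter transcripts from GAL4-UAS units in transfected HepG2 were quantified 24 h after dosing. Detection used reverse transcription, PCR, fluorescent primer extension and capillary electrophoresis, with DMSO as baseline.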

Measured: AC50

Sequence of E-selectin (Homo sapiens) (P16581 whole entry, looked up): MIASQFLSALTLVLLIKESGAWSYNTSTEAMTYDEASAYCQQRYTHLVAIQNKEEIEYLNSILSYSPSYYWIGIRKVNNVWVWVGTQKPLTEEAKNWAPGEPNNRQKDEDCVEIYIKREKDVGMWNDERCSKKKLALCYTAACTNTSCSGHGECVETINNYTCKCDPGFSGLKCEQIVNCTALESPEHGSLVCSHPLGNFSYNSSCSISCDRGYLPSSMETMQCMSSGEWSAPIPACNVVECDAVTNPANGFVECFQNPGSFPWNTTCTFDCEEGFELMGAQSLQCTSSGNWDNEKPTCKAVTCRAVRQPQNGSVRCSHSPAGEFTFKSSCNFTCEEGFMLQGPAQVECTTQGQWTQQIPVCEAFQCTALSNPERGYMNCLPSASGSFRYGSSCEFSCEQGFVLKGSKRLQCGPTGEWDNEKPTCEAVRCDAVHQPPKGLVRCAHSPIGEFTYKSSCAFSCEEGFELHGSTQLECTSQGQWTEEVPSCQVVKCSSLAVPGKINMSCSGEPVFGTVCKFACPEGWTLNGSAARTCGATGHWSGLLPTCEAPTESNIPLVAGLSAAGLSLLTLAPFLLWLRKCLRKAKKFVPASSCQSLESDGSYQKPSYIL

C=C(C)C(=O)OCC(F)(F)C(F)(F)C(F)(F)C(F)(F)C(F)(F)C(F)(F)C(F)(F)F
not listed: [14] | [15] | [16] | [17] | [18] | [19]
inactive: all other assays above

O=C(O)C(F)(F)C(F)(F)C(F)(F)C(F)(F)F
not listed: [2] | [17] | [18] | [19]
inactive: all other assays above

Nc1ccc([N+](=O)[O-])cc1O
not listed: [6] | [15] | [17] | [18] | [19]
inactive: all other assays above

C=C(C)C(=O)OCC(F)(F)C(F)(F)C(F)(F)F
not listed: [6] | [7] | [14] | [15] | [18] | [19]
inactive: all other assays above

N=C(N)C(F)(F)C(F)(F)C(F)(F)C(F)(F)C(F)(F)C(F)(F)C(F)(F)F
inactive: [3] | [5] | [14] | [7] | [15] | [16] | [8] | [9] | [10] | [11] | [12] | [13]
active: [1] 36.8 µM and 30 µM | [4] 50.7 µM and 24.7 µM | [11] 46.3 µM | [13] 30 µM

FC(F)(Br)C(F)(F)C(F)(F)C(F)(F)C(F)(F)C(F)(F)Br
not listed: [6] | [7] | [15] | [17] | [18] | [19]
inactive: all other assays above

C=CC(=O)OCC(F)(F)C(F)(F)C(F)(F)C(F)(F)C(F)(F)C(F)(F)C(F)(F)F
active: [4] 30 µM
not listed: [6] | [14] | [15] | [16] | [17] | [18] | [19]
inactive: all other assays above

CCCCCCOC(=O)c1ccccc1O
inactive: [2] | [5] | [7] | [15] | [10]
active: [1] 37.6 µM and 43.5 µM | [3] 38.6 µM and 47 µM | [4] 35.3 µM and 40.9 µM | [9] 38.5 µM and 46.9 µM | [11] 41.9 µM and 38 µM | [12] 33.5 µM and 34.3 µM | [13] 37.4 µM and 43.7 µM

FC(F)(F)C(F)(F)C(F)(F)C(F)(F)C(F)(F)C(F)(F)CC1CO1 (stereo unspecified)
not listed: [2] | [8] | [14] | [18] | [19]
inactive: all other assays above

OCC(F)(F)C(F)(F)C(F)(F)C(F)F
not listed: [8] | [17] | [18] | [19]
inactive: all other assays above

CC(=O)Nc1ccc(N=Nc2cc(C)ccc2O)cc1
active: [1] 20 µM | [4] 4.08 µM | [5] 32.3 µM | [18] 47.6 µM | [9] 463 nM | [13] 14.5 µM
not listed: [2] | [14] | [16] | [17] | [19]
inactive: all other assays above

FC1CC(F)(F)C(F)(F)C1(F)F (stereo unspecified)
not listed: [2] | [6] | [7] | [8] | [14] | [16] | [18] | [19]
inactive: all other assays above

c1ccc(B(c2ccccc2)c2ccccc2)cc1
inactive: [2] | [16]
active: [5] 33.9 µM | [8] 100 µM

c1ccc(-c2ccccc2-c2ccccc2)cc1
inactive: [2] | [5] | [7] | [16]
active: [14] 27 µM | [8] 12.7 µM

Nc1cc(Cl)c(N)c(Cl)c1
inactive: [19] | [6] | [7] | [15] | [16] | [8] | [18]
active: [17] 43 µM | [5] 38.7 µM

O=C(C=Cc1ccccc1)OCC=Cc1ccccc1
active: [5] 0.641 µM | [14] 23.9 µM
inactive: [2] | [7] | [16]
